# Data: ChEMBL document CHEMBL3988442, “University of Dundee, Small-Polar-MMV Screening Library” (2021)
# In all, about 48,000 compounds went through this assay and about 13,000 (27%) showed an effect of 50% or more. The list shows a part of the results.
# System: Wolbachia pipientis
# Experiment: Anti-Wolbachia Cell-Based Screen
# Assay type: functional
# Parameters: scale not given: in the data most compounds retested in dose-response had high values
# Conditions: 5 µM
row,SMILES,Percent Effect
1,CS(=O)(=O)N1C[C@H](NC(=O)c2ccno2)[C@@H]2OCCC[C@@H]21,97.34%
2,CCN(C)Cc1nc(-c2ccccc2NS(C)(=O)=O)oc1C,17.24%
3,COc1ccc(CCn2ccnc2-c2cc3n(n2)CCCNC3)cc1,-17.25%
4,O=C(C1CN(Cc2ccsc2)Cc2ccnn2C1)N1CCCC1.O=C(O)C(F)(F)F.O=C(O)C(F)(F)F (stereo unspecified),5.087%
5,COCCN(Cc1ccccc1Cl)C(=O)c1c(C)cc(C)[nH]c1=O,2.486%
6,C[C@@H]1CN(Cc2ccc(-c3ccncc3)cc2F)CC(C(N)=O)O1 (stereo partly specified),-2.76%
7,CN(C)CCNc1cc(-c2ncccc2C(F)(F)F)c2cc[nH]c2n1,-6.362%
8,Cc1cc(CNC(=O)CN2CCN(C(=O)OC(C)(C)C)CC2)ccc1F,-110.5%
9,Cl.Cn1nc(C2CCCN(Cc3ccc(F)c(F)c3)C2)c2nccnc21 (stereo unspecified),94.15%
10,O=c1oc(-c2ccc(F)cc2)nn1CN1CCN(CC2CC2)CC1,89.16%
11,CC(C)c1cc(N2CCC(NS(C)(=O)=O)C2)nc(C(C)C)n1 (stereo unspecified),107.7%
12,COCC(=O)N1CC(=O)c2sc(Nc3ccc(F)cc3F)nc2C1,92.12%
13,CS(=O)(=O)N1CCCC(C(=O)Nc2cnn(COCC(F)(F)F)c2)C1 (stereo unspecified),96.9%
14,CC(CNS(N)(=O)=O)Oc1cccc(Cl)c1 (stereo unspecified),-1.116%
15,CC(c1nc(C(C)(C)C)no1)N1CCN(c2ccc(C#N)cn2)CC1 (stereo unspecified),105.6%
16,COCC(Nc1ncnc2sc(C)c(C)c12)c1ccnn1C (stereo unspecified),-1.475%
17,O=C(NCc1csc(-c2cccs2)n1)C1NCCc2[nH]cnc21 (stereo unspecified),-2.948%
18,Cc1cccnc1CN1CCCCC1c1ccn2ccnc2n1 (stereo unspecified),107.3%
19,Cc1cc(C)cc(C(=O)NCc2ncnn2C)c1,-13.46%
20,Cc1ccc(N2CC[C@H](OCC3CC3)[C@@H]2Cc2ccncc2)nn1,112.9%
21,Cc1cnn(C2CCCN(C(=O)c3cc(-c4ccco4)[nH]n3)C2)c1 (stereo unspecified),10.35%
22,CCn1c(N)nc2cc(C(=O)NCCc3sccc3C)cnc21,9.086%
23,CN(C)C(=O)N[C@@H]1CN(Cc2ccc3c(c2)OCO3)[C@@H]2CCCO[C@@H]21.O=C(O)C(F)(F)F,-22.69%
24,Cc1ccnc(N2Cc3cnn(Cc4ccc(F)cc4)c3C2)n1,-9.844%
25,Cn1c(C(N)=O)cc2c1CN(C(=O)C1CCCN(C3CCCC3)C1)CC2 (stereo unspecified),-3.385%
26,CCN(C(=O)CCn1cccn1)C1CC1,0.4672%

row,SMILES,Percent Effect
1,CCCn1nccc1-c1cnc(CC2CCN(C(C)=O)C2)cn1 (stereo unspecified),102.9%
2,Cc1cncc(C(=O)N2CCc3ncc(Cn4cccn4)n3CC2)c1,88.89%
3,COc1cccc(CNc2nc(O)cc(C3CC(=O)N(C)C3)n2)c1 (stereo unspecified),-3.669%
4,CCCOC1CCCN(Cc2nc(-c3ccc(F)cc3F)oc2C)C1 (stereo unspecified),11.6%
5,Cc1ccc(F)c(S(=O)(=O)NCc2cccc(CS(C)(=O)=O)c2)c1,-5.265%
6,O=C(Cc1cccc(O)c1)NC1CCN(c2cccc(Cl)c2)C1 (stereo unspecified),1.358%
7,CC1(C)CN(Cc2cc(C3CCCCC3)no2)CC[C@]1(C)O,3.04%
8,Cc1noc([C@@H]2CCCN2C(=O)C2CCN(C(=O)C3CCC3)CC2)n1,-13.41%
9,Cc1cc(C(=O)NCC(F)(F)F)c2c(C3CCNCC3)noc2n1,137.6%
10,CNC(=O)NC(=O)CSC(C)c1ccccc1F (stereo unspecified),-20.44%
11,CC(=O)N1CCC(c2cccc(Oc3ccccc3)n2)CC1,144.2%
12,c1ccc(COCC2CNCc3nccn3C2)nc1 (stereo unspecified),-7.438%
13,Cc1nnc(SCC(=O)N2CCc3[nH]nc(C4CCC4)c3C2)o1,-25.51%
14,Cc1cc(C)n(-c2ccc(C(C)NS(N)(=O)=O)cc2)n1 (stereo unspecified),-26.74%
15,Cc1nc(C)n(CC2CCCN(CCC(=O)NC3CCCC3)C2)n1 (stereo unspecified),114.2%
16,COCCN(Cc1ccc(F)cc1Cl)C(=O)c1cc(C)n[nH]1,6.366%
17,Cn1cc(C(=O)N2CCC(c3cc(CCO)n(C)n3)C2)cn1 (stereo unspecified),181.5%
18,CSCC1CCN(C(=O)c2ccccc2NCc2cccnc2)C1 (stereo unspecified),46.56%
19,COC(=O)CCNC(=O)c1ccoc1CN1c2ccccc2CC1C (stereo unspecified),-5.639%
20,Cc1cc(CN2CCN(C(=O)C(C)C)[C@@H]3CS(=O)(=O)C[C@@H]32)ccc1F,-3.716%
21,O=C(c1cc[nH]n1)N1CCN(C(c2ccccc2)C(F)(F)F)CC1 (stereo unspecified),48.39%
22,CC(C)c1ncc(C(=O)N2CCOCC2CC(=O)c2ccco2)s1 (stereo unspecified),131.2%
23,Cc1ncc(CC(=O)N2CCCC(COc3ccc(F)cc3)C2)c(=O)[nH]1 (stereo unspecified),33.2%
24,O=C(C(c1ccccc1)N1CCc2cncnc2C1)N1CCCCC1 (stereo unspecified),-0.8294%
25,O=C(O)c1ccc(N2CCC(Oc3ccc(Cl)cc3)CC2)nc1,7.355%
26,CCn1nc(C)c(CN(CCCOC)Cc2ccccn2)c1C.O=C(O)CC(O)(CC(=O)O)C(=O)O,71.01%

row,SMILES,Percent Effect
1,COCC(=O)N(Cc1cccnc1)CC1CCCN(C2CCCCC2)C1 (stereo unspecified),-12.35%
2,Cc1nc(-c2cnn(C)c2)nc2c1CN(C(=O)c1cccn1C)CC2,-11.99%
3,Cn1ccnc1CN1CCC(F)(F)C2(CCN(c3cnccn3)C2)C1.O=C(O)C(F)(F)F (stereo unspecified),108.4%
4,CSc1ccccc1C(=O)Nc1ccc(OC2CCN(C)CC2)cc1,4.435%
5,Cc1ccc(CN2CCCC(c3nnc(CN4CCCCC4)n3C)C2)s1 (stereo unspecified),9.152%
6,CCOc1ccc(Cl)c(C(=O)N2CCN(CCO)CC2)n1,-4.151%
7,O=C(O)c1cncc(Cc2cccc(F)c2)c1,136.9%
8,CCN(CC)Cc1cnc2n1CCN(C1CCOC1)CC2 (stereo unspecified),-1.376%
9,O=C(CCCc1ccc(Cl)cc1)N1CCN(C(=O)c2ccc[nH]2)CC1,-0.04512%
10,Cc1ccccc1S(=O)(=O)Cc1nsc(N(C)C)n1,-10.46%
11,Cc1csc(NC(=O)C2CSCCC(=O)N2)n1 (stereo unspecified),-7.391%
12,O=C(O)C(F)(F)F.O=C(O)C(F)(F)F.c1csc(CN2CCO[C@@H]3CN(C4CCOCC4)C[C@@H]3C2)c1,-1.995%
13,CCOC(=O)N1CCN(CC(=O)Nc2ccc(F)cc2Cl)CC1,-11.41%
14,COc1ccc(OCc2noc(CN(C)C3CCS(=O)(=O)C3)n2)cc1 (stereo unspecified),-8.185%
15,Cc1cc(-c2cnc(N3CCCC3)nc2-c2ccc(C)s2)on1,81.04%
16,COc1ccnc(N2CCN(C(=O)c3csnn3)CC2)n1,-4.272%
17,COC(=O)C(C)(C)NC(=O)c1scnc1Cl,4.833%
18,O=C(NC1CCS(=O)(=O)C1)c1ccccc1SCc1cscn1 (stereo unspecified),-4.386%
19,Cc1nc(C)n(C2CCCN(C(=O)COCc3ccccc3)C2)n1 (stereo unspecified),-1.544%
20,c1cnn(CC2CCCN2Cc2ccc(-n3cccn3)cc2)c1 (stereo unspecified),123%
21,O=C1[C@H]2CC[C@H](CN(Cc3ccccc3OC(F)F)C2)N1CC1CC1,-16.02%
22,CCn1ccnc1CN(C)C1CCCN(CCCc2ccccc2)C1 (stereo unspecified),28.9%
23,CN1CCC(N2CCC[C@H]2c2nc(-c3cncnc3N)no2)CC1,-6.986%
24,COCc1nn(C)c2c1CCN(Cc1cnn(C)c1)C2.O=C(O)C(F)(F)F,-18.26%
